# Laboratory results as given in article PMC4336329 (PLoS ONE, 2015).
# Among all 310,000 compounds or so, about 14,000 (4.5%) showed an effect of 50% or more. The effect is printed as a negative number. Only a selection was taken, and strong results are over-represented in it overall.
# Target: human ether-à-go-go-related gene (hERG) potassium channel (human, UniProt Q12809)
# Test: primary screen, population patch clamp on CHO cells stably expressing hERG; higher = less effect of the substance
# 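Also: peak tail current of the secondary pulse compared with the same well before compound.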
# Sequence of human ether-à-go-go-related gene (hERG) potassium channel (Q12809 whole entry, looked up): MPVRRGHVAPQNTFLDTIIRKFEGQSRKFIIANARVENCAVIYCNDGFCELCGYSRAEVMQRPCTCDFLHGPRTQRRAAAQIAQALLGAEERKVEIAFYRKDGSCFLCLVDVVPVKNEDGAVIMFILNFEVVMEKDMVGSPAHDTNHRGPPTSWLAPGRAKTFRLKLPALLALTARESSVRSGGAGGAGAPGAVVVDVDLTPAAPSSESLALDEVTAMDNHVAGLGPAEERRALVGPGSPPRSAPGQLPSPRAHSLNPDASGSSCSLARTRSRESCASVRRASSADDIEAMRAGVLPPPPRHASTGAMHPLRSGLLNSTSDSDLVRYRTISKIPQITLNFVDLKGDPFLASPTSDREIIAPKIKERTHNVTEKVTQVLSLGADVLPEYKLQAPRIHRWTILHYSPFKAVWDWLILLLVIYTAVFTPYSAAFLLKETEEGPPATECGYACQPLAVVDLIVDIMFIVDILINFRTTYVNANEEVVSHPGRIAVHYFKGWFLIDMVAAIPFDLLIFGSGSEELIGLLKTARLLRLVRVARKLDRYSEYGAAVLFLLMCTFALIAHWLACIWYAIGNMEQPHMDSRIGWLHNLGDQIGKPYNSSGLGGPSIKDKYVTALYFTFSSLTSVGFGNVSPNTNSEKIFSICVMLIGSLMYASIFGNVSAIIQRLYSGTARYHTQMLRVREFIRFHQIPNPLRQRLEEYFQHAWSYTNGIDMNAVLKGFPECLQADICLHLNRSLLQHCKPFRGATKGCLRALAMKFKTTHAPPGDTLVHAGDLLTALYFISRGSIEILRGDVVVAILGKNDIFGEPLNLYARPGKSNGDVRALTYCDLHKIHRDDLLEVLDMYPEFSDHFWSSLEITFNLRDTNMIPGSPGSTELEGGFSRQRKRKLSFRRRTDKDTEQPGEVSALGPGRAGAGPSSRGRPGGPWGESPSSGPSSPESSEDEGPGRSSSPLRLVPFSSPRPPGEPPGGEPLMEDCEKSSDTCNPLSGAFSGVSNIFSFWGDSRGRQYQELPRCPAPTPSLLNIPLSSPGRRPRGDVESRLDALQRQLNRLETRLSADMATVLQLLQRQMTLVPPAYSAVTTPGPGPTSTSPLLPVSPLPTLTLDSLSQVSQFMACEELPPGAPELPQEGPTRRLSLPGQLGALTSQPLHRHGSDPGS
row,SMILES,"hERG current change (%, negative = inhibition) at 10uM"
1,CCn1c(SC(C)C(=O)N2CCOCC2)nc2sc(C)c(C)c2c1=O (stereo not drawn),3.37%
2,CN1CCN(CCCNC(=O)c2ccc(CSCc3cccc(Cl)c3)o2)CC1,-40.2%
3,Cc1ccc(CN2CCN(C(=O)CCc3ccccc3)CC2)cc1,-19.1%
4,CCCCCC(=O)N/N=C(\C)c1ccc(Cl)cc1,9.87%
5,O=C(CCn1nc(-c2ccccc2)ccc1=O)NCCCN1CCCCCC1,-73%
6,CCN(CC)S(=O)(=O)c1cc(NC(=O)Cc2n[nH]c(=O)c3ccccc23)ccc1C,-21.2%
7,CC1=NN(C(N)=S)C(=O)C1N=Nc1c(Br)cc(Br)cc1Br (stereo not drawn),-8.08%
8,N#Cc1cc([N+](=O)[O-])ccc1NC(=O)CSc1n[nH]c(=O)n1C1CC1,1.42%
9,O=S(=O)(c1ccccc1)c1nc(NCc2ccccc2)sc1Cl,-9.88%
10,CCOc1ccc(C(C(=O)NC2CCCCC2)N(CCOC)C(=O)c2snc(C(N)=O)c2N)cc1 (stereo not drawn),-47.5%
11,CCN1CCN(C(=O)c2ccccc2N(Cc2ccccc2)S(=O)(=O)c2ccc(C)cc2)CC1,-53.2%
12,CCOC(=O)C1CCCCN1Cc1cccc(C(F)(F)F)c1 (stereo not drawn),6.43%
13,COc1ccccc1NC(=S)NNC(=O)c1c(Cl)c(C)nn1C,32.8%
14,COc1ccc(-c2cc(C(F)F)nc(-n3nc(C)cc3C)n2)cc1,11.7%
15,CN(CC(O)COCc1ccccc1F)C1CCCCC1 (stereo not drawn),-14.6%
16,CC1CCC(NC(=O)CCCn2sc3ccccc3c2=O)CC1 (stereo not drawn),15.4%
17,COc1ccc(C2CC(c3ccc([N+](=O)[O-])cc3)=NN2C(C)=O)cc1 (stereo not drawn),-64.5%
18,NC1=NC(=O)C(Cc2ccccc2)S1 (stereo not drawn),2.01%
19,CCCC(=O)N(CCN(Cc1ccccc1)C(=O)CCC)Cc1ccccc1,-42.5%
20,CCc1cc(=O)[nH]c(SCCCF)n1,-50.2%
21,CCNS(=O)(=O)c1ccc(CCC(=O)N2CCN(c3cccc(Cl)c3)CC2)cc1,-32.7%
22,CCc1ccc(NC(=O)CN(c2ccc(OC)cc2)S(=O)(=O)c2c(C)nn(C)c2C)cc1,-4.36%
23,Cc1ccc(-c2c(NC(=O)c3ccco3)oc3ccccc3c2=O)cc1,10.1%
24,CC(C)C(NC(=O)c1ccccc1)C(=O)N1CCN(C/C=C/c2ccccc2)CC1 (stereo not drawn),-41.2%

row,SMILES,"hERG current change (%, negative = inhibition) at 10uM"
1,CCOC(=O)CN1CC23C=CC(O2)C(C(=O)Nc2ccc(C(C)=O)cc2)C3C1=O (stereo not drawn),4.98%
2,CN1C(N)=NC(=O)/C1=C\c1ccc(Br)cc1,8.35%
3,CCN(CC(=O)Nc1c(F)cccc1F)C(=O)CCNC(=O)c1ccc([N+](=O)[O-])cc1,-55.4%
4,CC1CCc2c(sc3ncnc(N4CCOCC4)c23)C1 (stereo not drawn),-16.6%
5,CN1C(=O)N2CN(C3CCCCC3)CN3C(=O)N(C)C1C23 (stereo not drawn),9.88%
6,Cc1ccc(CNC(=O)CCn2cc(-c3ccc(C)cc3)nc2-c2ccncc2)cc1,-45.1%
7,CCOC(=O)c1[nH]c(C)c(C(=O)N2CCN(c3ccccc3)CC2)c1C,-13.2%
8,CCOC(=O)CC1ON(C)C(=O)N1c1ccc([N+](=O)[O-])cc1 (stereo not drawn),-6.46%
9,CCN(CC)C(=O)CSc1nnc(-c2cc(-c3ccc(Cl)cc3)nc3ccccc23)o1,-3.85%
10,COc1ccccc1NC(=O)N(Cc1ccco1)Cc1cc2ccc(C)c(C)c2[nH]c1=O,8.85%
11,CC(=O)N1CCN(CC(=O)Nc2ccccc2Sc2ccc(Cl)cc2)CC1,-78%
12,CC(CSc1nnnn1-c1ccccc1)Cn1c(N2CCN(C)CC2)nc2c1c(=O)[nH]c(=O)n2C (stereo not drawn),-43.6%
13,Cc1ccccc1-c1cc(C(=O)NCC2CC2)nn1CC1CC(c2cccc([N+](=O)[O-])c2)=NO1 (stereo not drawn),-26.6%
14,CCc1ccc(-c2cc(C(=O)NCCCn3ccnc3)c3ccccc3n2)s1,-73.6%
15,OC(CN1CCN(c2ccccc2)CC1)Cn1c2ccccc2c2ccccc21 (stereo not drawn),9.1%
16,COc1ccc(SC[C@H](Cc2ccccc2)N2CC[C@@H](O)CCC2=O)cc1,-8.62%
17,CCOC(=O)c1cc(NC(=O)N(CC)CC)c(C)nc1C,5.59%
18,Cl.c1ccc(Nc2nc(NCC3CCCO3)c3ccccc3n2)cc1 (stereo not drawn),-31.2%
19,CC(C)(C)NC(=O)Cn1nnc(-c2ccccc2Cl)n1,6.43%
20,CC(C)c1onc(C(=O)N2CCN(C(c3ccccc3)c3ccccc3)CC2)c1[N+](=O)[O-],13.6%
21,NC(=O)C(c1ccccc1)c1ccc(C(=O)c2ccccc2)cc1 (stereo not drawn),3.08%
22,COc1ccc(C2Nc3ccccc3C(=O)N2Cc2ccccc2)cc1Cn1nnc2ccccc21 (stereo not drawn),-25.1%
23,Cc1ccc(S(=O)(=O)N(C)C)cc1NC(=O)CN1C(=O)NC(Cc2ccccc2)C1=O (stereo not drawn),8.61%
24,N#Cc1nc(-c2ccccc2Cl)oc1N1CCOCC1,-4.51%

row,SMILES,"hERG current change (%, negative = inhibition) at 10uM"
1,COc1ccc(C)cc1Nc1n[n+](-c2ccccc2)c(-c2ccc(NC(C)=O)cc2)s1.[Cl-],12.8%
2,CCC(/C=C1\Sc2ccc(OC)cc2N1CCO)=C\c1sc2ccc(OC)cc2[n+]1CCO.[Cl-],-72.9%
3,CCN(C(=O)CSc1nc2cc(Cl)ccc2c(=O)n1CC(C)C)C1CCS(=O)(=O)C1 (stereo not drawn),2.51%
4,CCc1ccc(CN(C)C(=O)CCc2nnc(CCc3ccccc3OC)o2)nc1,-1.47%
5,O=C(CSc1nnc(-c2ccco2)n1CC1CCCO1)NC1CCCC1 (stereo not drawn),-4.75%
6,COc1cc(CN2CCN(c3cccc(C)c3C)CC2)cc([N+](=O)[O-])c1O,23.5%
7,Cc1ccc(NS(=O)(=O)c2ccc(Br)s2)nc1,23.4%
8,COc1ccc(Br)cc1S(=O)(=O)N(CC(=O)N1CCOCC1)c1ccccc1,-47%
9,Cc1c(C(=O)NC(C)c2ccc(-n3ccnc3)cc2)cccc1[N+](=O)[O-] (stereo not drawn),-74.1%
10,Cn1cnnc1-c1cccc(NS(=O)(=O)c2ccc(N3CCCC3=O)cc2)c1,9.92%
11,CCN1CCN(CCC(=O)Nc2ccccc2)CC1,8.58%
12,N#CSCC(=O)c1cccc2ccccc12,-24.8%
13,Cc1cccc(C)c1NC(=S)N1CCOCC1,9.99%
14,OC1CCCN(c2ncnc3c2nnn3Cc2c(F)cccc2Cl)C1 (stereo not drawn),0.989%
15,CCCC1=Nc2cc(C(=O)NCCN3CCCC3)ccc2Sc2ccccc21,-21.2%
16,CCn1cc(C(=O)N2CCN(C(=O)c3ccco3)CC2)c2cc(OC)c(OC)cc2c1=O,7.72%
17,Cc1ccc(CN2C3CCCC2CC(NC(=S)NCc2ccccc2)C3)cc1 (stereo not drawn),-72.4%
18,CCCn1nnnc1SCC(=O)Nc1sc(C)c(C)c1C#N,0.801%
19,CCOc1ccc(-n2c(C)cc(/C=C3/C(=N)N4C(=NC3=O)SN=C4S(C)(=O)=O)c2C)cc1,-53.4%
20,CCCOP(=O)(c1ccc(N(C)C)cc1)C(O)c1ccc(N(C)C)cc1 (stereo not drawn),12.8%
21,CCOc1ccc(-c2cc(C(=O)NCCCn3ccnc3)c3cc(Br)ccc3n2)cc1,7.06%
22,CN1CCN(C(=S)NCCc2ccccc2)CC1.O=C(O)C(=O)O,-14.5%
23,Cc1ccc2[nH]c3c(=O)n(CCC4=CCCCC4)cnc3c2c1,4.95%
24,COC(=O)CS(=O)(=O)c1ccsc1C(=O)Nc1ccc(F)cc1,3.5%

row,SMILES,"hERG current change (%, negative = inhibition) at 10uM"
1,CCOc1ncccc1C(=O)OCc1csc(CC(=O)Nc2ccccc2C)n1,0.199%
2,CCOC(=O)C1=C(COC(=O)COc2ccc(Br)cc2)NC(=O)NC1C (stereo not drawn),2.16%
3,CC(C)(C)C(=O)OCCn1c(=O)c2cc3c(=O)n(CCOC(=O)C(C)(C)C)c(=O)c3cc2c1=O,25.5%
4,COc1cc(OC)c(NC(=O)c2csc(C)c2)cc1Cl,14.2%
5,O=C(c1ccc(-c2ccc([N+](=O)[O-])cc2)o1)N1CCCCC1,-58.4%
6,O=C(CN(Cc1ccccc1)S(=O)(=O)c1ccc(F)cc1)NCc1ccncc1,-52.3%
7,COc1cc(/C=N\NC(=O)CNC(=O)C2COc3ccccc3O2)ccc1O (stereo not drawn),-26.8%
8,COc1cc(CN(C)CC2CCCN(CCc3cccc(C(F)(F)F)c3)C2)ccc1O (stereo not drawn),-62.8%
9,O=C(CN1CCN(c2ccccc2)CC1)Nc1cccc([N+](=O)[O-])c1,2.69%
10,O=c1c2ccccc2nc(/C=C/c2cccc([N+](=O)[O-])c2)n1CCCO,-43%
11,O=C(CCN1c2ccccc2Sc2ccccc21)OCC(=O)N1CCN(C(=O)c2ccco2)CC1,-66%
12,Cc1ccc(CN2CC(C(=O)N3CCN(S(=O)(=O)c4c(F)cccc4F)CC3)CC2=O)cc1 (stereo not drawn),-2.83%
13,Br.Cc1nc2ncccn2c1-c1csc(Nc2ccc(S(N)(=O)=O)cc2)n1,0.703%
14,Cc1cn(C2C=CC(CO)O2)c(=O)[nH]c1=O (stereo not drawn),4.79%
15,O=C(NCC(c1cccs1)N1CCOCC1)c1cn(-c2ccccc2)nc1-c1ccc(F)cc1 (stereo not drawn),-1.67%
16,c1ccc(CN2CCN(Cc3c[nH]c4ccccc34)CC2)cc1,-30.2%
17,CC(=O)Cn1c(CN2CCN(C(=O)c3ccco3)CC2)nc2c1c(=O)n(C)c(=O)n2C,16%
18,COc1ccc(NC(=O)c2cc([N+](=O)[O-])ccc2N2CCNCC2)cc1,-44.5%
19,COc1ccc(CCNC(C)C(=O)Nc2ccc(S(N)(=O)=O)cc2)cc1 (stereo not drawn),-9.23%
20,CC(=O)Nc1ccc(NC(=O)c2cc(-n3cnnc3)ccc2Cl)cc1,15.7%
21,CC(Sc1ccccc1)C(=O)N1CCN(S(=O)(=O)c2ccccc2)CC1 (stereo not drawn),-8.83%
